Test results as given in PubChem BioAssay (NCATS).
Results filed as inconclusive are left out. Where a call stands in place of a potency, no number is given. Calls of active or inactive are those of the source. Calls follow the shape of the dose curve; as a rule, active = well fitted inhibition curve with a large enough effect; inconclusive = small, poorly fitted or top-dose-only effect; inactive = flat fitted curve, though single readings scatter.

Test system: HACAT
Test: qHTS assay to identify novel small-molecules to repurpose for Merkel cell carcinoma treatment (AID 1296009); also: nearly all actives have a fitted effect of over 60% in size
Conditions: MCC and control cell lines, CellTiter-Glo viability, 72 h; series mostly up to 44.8 µM
How it was run: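 Luminescence from CellTiter-Glo, read 10 min after addition at room temperature, reported viability following a 72 hr, 37 degree celsius treatment with NPC or MIPE compounds in titration; values normalized to plate controls.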

Row | SMILES | Potency | outcome
1 | COc1cc2c(c(OC)c1CC=C(C)C)C[C@H](c1ccc(O)cc1O)CO2 | inactive | 
2 | COc1cc(OC)c(/C=C/S(=O)(=O)Cc2ccc(OC)c(NCC(=O)O)c2)c(OC)c1 | inactive | 
3 | COc1c2cc(c(O)c1OC)-c1cc(ccc1O)CCC(O)CCCC2 (stereo not drawn) | inactive | 
4 | COc1ccc([C@@]2(O)c3c(ccc(CC=C(C)C)c3O)NC(=O)[C@@H]2OC)cc1 | inactive | 
5 | C[C@@H]1CC[C@]2(C(=O)O[C@@H]3O[C@H](CO)[C@@H](O)[C@H](O)[C@H]3O)CC[C@]3(C)C(=CCC4[C@@]5(C)C[C@@H](O)[C@H](O)[C@](C)(C(=O)O)C5CC[C@]43C)[C@@H]2[C@]1(C)O (stereo partly drawn) | inactive | 
6 | COc1ccc(-c2cnc3ccc(NCc4ccc(S(N)(=O)=O)cc4)nn23)cc1OC | inactive | 
7 | C[C@@]12CC[C@@H]3[C@@](CC[C@H]4[C@@]3(C)CCC[C@@]4(C)C(=O)O)(CC1=O)C2 | inactive | 
8 | C=C(C(=O)O)C1CCC2(C)CCCC(C)(O)C2C1 (stereo not drawn) | inactive | 
9 | CC1=CC(=O)CC(C)(C)[C@H]1/C=C/C(CO)O[C@@H]1O[C@H](CO)[C@@H](O)[C@H](O)[C@H]1O (stereo partly drawn) | inactive | 
10 | O=C(O[C@H]1[C@@H]2C=CO[C@@H](O[C@@H]3O[C@H](CO)[C@@H](O)[C@H](O)[C@H]3O)[C@@H]2[C@@]2(CO)O[C@@H]12)c1ccccc1 | inactive | 
11 | CN1CCN(C(=O)c2ccc3cc(CCNc4ncnc5ccc(C#N)cc45)ccc3c2)CC1 | inactive | 
12 | Nc1nc2c(c(N3CCNCC3)n1)CCC1=C2[C@@H]2CCCC[C@@H]2O1 | inactive | 
13 | C=CC1C(OC2OC(CO)C(O)C(O)C2O)OC=C(C(=O)OC)C1CC(=O)OCC1C(C)C(O)CC1C(CO)COC(=O)CC1C(C(=O)O)=COC(OC2OC(CO)C(O)C(O)C2O)/C1=C\C (stereo not drawn) |  | inactive [at 9.27 µM]
